High-throughput results as filed in PubChem.
TRPML1 inh: inhibitors of human TRPML1 channel. Q9GZU1. TRPML1-inducible cells, Ca2+ dye fluorescence, FDSS; stronger effect = lower value; inhibition of EC80 agonist-evoked calcium signal. activity change, negative = inhibition, % (test concentration not listed). 390,000 compounds, 0.02% hits. AID 624415; in the data active = activity change below about -50%; inconclusive = between about -30% and that limit;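 note: stimulus is agonist 54-4 at its EC80 concentration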
Target sequence (Q9GZU1 whole entry, looked up): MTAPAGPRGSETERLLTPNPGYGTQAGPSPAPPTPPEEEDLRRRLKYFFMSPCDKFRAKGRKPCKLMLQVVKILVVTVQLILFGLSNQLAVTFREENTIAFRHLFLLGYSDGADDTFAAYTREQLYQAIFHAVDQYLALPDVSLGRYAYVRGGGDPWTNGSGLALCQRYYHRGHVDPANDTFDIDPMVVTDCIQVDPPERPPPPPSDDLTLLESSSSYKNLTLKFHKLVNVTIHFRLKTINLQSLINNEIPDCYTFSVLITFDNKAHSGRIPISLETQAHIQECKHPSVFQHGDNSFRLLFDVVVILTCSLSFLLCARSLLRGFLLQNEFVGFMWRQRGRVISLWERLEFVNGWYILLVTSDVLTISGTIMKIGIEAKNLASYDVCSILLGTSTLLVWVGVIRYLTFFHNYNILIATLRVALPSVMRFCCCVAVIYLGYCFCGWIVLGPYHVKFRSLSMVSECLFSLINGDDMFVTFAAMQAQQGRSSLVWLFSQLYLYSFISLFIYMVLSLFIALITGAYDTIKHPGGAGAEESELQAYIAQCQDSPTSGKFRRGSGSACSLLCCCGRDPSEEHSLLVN
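Calcium fluorescence in TRPML1-DL cells induced overnight with Tet: a 110 s read after compound pin addition, then a 110 s antagonist read after challenge with 54-4 at 4 uM final (EC80).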
TRPML1 agonist: agonists of human TRPML1 channel | activation, % (test concentration not listed) | Q9GZU1 | 410,000 compounds, 0.12% hits | TRPML1-expressing cells, Ca2+ dye fluorescence, FDSS; in the data active = activation above about 50%; inconclusive = mostly about 30% to 49%
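Calcium fluorescence on an FDSS kinetic reader gave the read-out. Tet-induced TRPML1-DL cells were plated overnight, dye-loaded (Ca8 with quencher, 45-90 min, room temperature, dark), then read 110 s after compound addition, and again 110 s after 4uM final 54-4 (EC80).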
D3 antag: blocks the human D3 dopamine receptor; D3R cells, DiscoveRx beta-arrestin luminescence, antagonist mode; stronger effect = lower value; max response, negative = inhibition, %; 360,000 compounds, 2.5% hits; AID 652054; in the data active = max response below about -50%; inconclusive = no clear call, values can overlap the other calls
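Cells expressing the human receptor were seeded at 1500 cells/well, incubated overnight at 37 degrees C in 5% CO2, then exposed to library compounds with dopamine controls for 90 minutes at 37 degrees C before luminescent detection.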
D3 ag: D3 dopamine receptor (human) agonism | 410,000 compounds, 0.58% hits | P35462 | D3R DiscoveRx beta-arrestin cells, luminescence, 90 min | AID 652048 | max activation, %; in the data active = max activation above about 30%
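Cells at 1500/well, incubated overnight, then treated with pinned compounds (dopamine as control) for 90 min at 37 degrees C. DiscoveRx reagent added for 30 - 60 minutes at room temperature; luminescence read.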
Large screens that a line does not name were inactive; ! = a repeat was not active. Hits are enriched below; roughly 2.9% of the tested compounds scored in any of these assays.

CCOC(=O)C1CCN(C/C=C/c2ccccc2OC)CC1	D3 antag -68
CCCCOc1ccc(C(=O)N2CCN(CCc3ccncc3)CC2)cc1	none (no result: D3 antag)
Cc1ccccc1C1C(C#N)=C2N=C(N)c3c(sc4c3CCCCC4)N2C2=C1C(=O)CC(C)(C)C2 (configuration not stated)	D3 antag -60.8
COc1ccc(N(C)S(=O)(=O)c2cccc(C(=O)NCC(c3cccs3)N(C)C)c2)cc1 (configuration not stated)	D3 antag -67
Cc1cccc(C)c1NC(=O)CSc1nnnn1-c1ccc(C(=O)O)cc1	D3 antag -79
CCOC(=O)c1cnc2ccc(OCC)cc2c1N1CCN(c2ccccc2OC)CC1	D3 ag 34.2
COc1ccccc1CNc1nc2ccccc2n1CCN1CCCCC1	D3 antag inconclusive
O=C(Nc1ccc(Cl)cc1)C(Cl)C(=O)c1ccccc1 (configuration not stated)	D3 antag -52
Cn1c(=O)c2c(SCC(=O)Nc3ccccc3C(F)(F)F)nc(C3CCCC3)nc2n(C)c1=O	none (no result: D3 antag)
COc1ccc(-c2cn3c(n2)sc2cc(C(=O)Nc4cccc(SC)c4)ccc23)cc1	D3 ag 77 (no result: D3 antag)
CN(Cc1ccccc1)c1nc2c(S(=O)(=O)c3cccc(Cl)c3)nnn2c2ccsc12	none (no result: D3 antag)
O=C(O)Cn1c(SCc2ccccc2)nc2ccccc21	D3 antag -53
CCOc1ccccc1C(=O)N1CCCCC1CCN1CCOCC1 (configuration not stated)	none (no result: D3 antag)
Cc1cc(C(=O)N/N=C/c2cc(Br)cc([N+](=O)[O-])c2O)c2ccccc2n1	D3 antag -94
CCOCCCNC(=O)Cn1ncc2c([nH]c3ccccc32)c1=O	none (no result: D3 antag)
Cc1cc(N(C)C)cc(C)c1/C=C/c1ccnc2ccccc12	none (no result: TRPML1 inh, D3 antag, D3 ag)
COc1ccccc1N1CCN(CCOc2c(OC)cccc2OC)CC1	D3 antag -68
COC(=O)c1ccccc1NC(=O)c1noc2c1CSc1ccccc1-2	none (no result: D3 antag)
CC(C)(C)n1nnnc1C(c1ccccc1)N1CCN(C/C=C/c2ccccc2)CC1 (configuration not stated)	D3 antag -57 (no result: TRPML1 inh)
C=CCc1cc(Cl)ccc1OCCCNC(C)C	D3 antag inconclusive
CC(=O)NC1CC2CCCC(C1)N2Cc1ccc(C)cc1 (configuration not stated)	D3 antag -113
COc1ccc(Cl)cc1NC(=O)NCC1CCN(Cc2cc(C)ccc2C)CC1	D3 antag -85
CCC1(C)Cc2ccccc2-c2nc(NCCO)[nH]c(=O)c21 (configuration not stated)	D3 antag -52
O=C(NNc1ncc(C(F)(F)F)cc1Cl)c1ccc(Cl)c(Cl)c1	none
COc1cc(C)c(C(C)C)cc1S(=O)(=O)N1CCN(C)CC1	none
CC(C)(CNC(=O)c1ccccc1NS(C)(=O)=O)N1CCCCC1	D3 antag -58
COc1cccc(CN2CCN(Cc3cccc4c3OCO4)CC2CCO)c1 (configuration not stated)	D3 antag inconclusive
COc1cc(OC)c2c(-c3ccccc3)cc(=O)oc2c1C(CCN1CCCC(C)C1)c1ccc2c(c1)OCO2 (configuration not stated)	D3 antag -69.8
CCN=c1scc(C)n1/N=C/c1ccc(O)c(O)c1O	none
Cc1cc[n+](CCC2CCCCC2)cc1	none (no result: TRPML1 inh, D3 antag, D3 ag)
Brc1ccc(Oc2ncc(CN3CCN(c4ccccc4)CC3)s2)cc1	D3 antag -60, D3 ag 33
COc1ccc(N2CCN(C(=O)CN=C3NS(=O)(=O)C(c4ccc(C)cc4)=C3C)CC2)cc1	D3 antag -79
O=C(Nc1ccccc1OCc1cc(=O)n2ccccc2n1)Nc1ccccc1C(F)(F)F	none (no result: D3 antag)
C=CCSc1nc(N)c2c3c(sc2n1)CN(C)CC3	none (no result: TRPML1 inh, TRPML1 agonist)
COc1cc(N=Nc2ccc(Br)cc2)cc(C=O)c1O	D3 antag -75
O=C(NCCc1ccccc1)c1n[nH]c(=O)c2ccccc12	none
CCCN1CNc2c(c(=O)[nH]c(=S)n2CCc2cc(OC)cc(OC)c2)C1	none (no result: TRPML1 inh, D3 antag, D3 ag)
COc1ccccc1C1CCN(Cc2ccccc2Cl)CC1	D3 antag -75
O=C1Nc2ccccc2Oc2cc(Oc3ccc(Cl)cc3)ccc21	none (no result: D3 antag)
CN(C)c1ccc(/C=C/c2sc3ccccc3[n+]2CCCCI)cc1	none (no result: TRPML1 inh, D3 antag, D3 ag)
O=C(NCCCN1CCN(c2ccc(F)cc2)CC1)C1CCCN(c2ncnc3c2nc2n3CCCCC2)C1 (configuration not stated)	D3 antag -55
Cn1c(N)c(C(=O)COC(=O)c2ccccc2C(=O)c2ccc(Cl)c([N+](=O)[O-])c2)c(=O)n(C)c1=O	D3 antag -97
O=C(Nc1ccc(F)cc1)C(c1ccccc1OC(F)(F)F)N1CCN(c2cccc(C(F)(F)F)n2)CC1 (configuration not stated)	D3 antag -55 (no result: TRPML1 inh, TRPML1 agonist)
CNc1nc(-c2ccccc2)c2sccc2n1	D3 antag -74 (no result: TRPML1 inh)
COc1ccc(CC(=O)Nc2sc3c(c2C(=O)Nc2c(C)cccc2C)CCCCC3)cc1	none (no result: D3 antag)
COc1ccc(C(=O)Cn2c(C)nc([N+](=O)[O-])c2Br)cc1	D3 antag -56
COc1ccccc1/C=N/NC(=O)CC(=O)Nc1ccc(Cl)c(Cl)c1	D3 antag -65
Cc1ccccc1NC(=O)c1ccccc1OCC(=O)Nc1ccc(Br)cc1	none (no result: TRPML1 inh, D3 antag, D3 ag)
Cc1ccccc1C(=O)c1cccn1CC(=O)NCCCN1CCc2ccccc2C1	D3 antag -51
c1ccc2c(c1)CCc1ccccc1C2=C1CCNCC1	D3 antag -85
O=C1C2C3C=CC(C3)C2C(=O)N1/N=C/c1ccc(-c2ccccc2[N+](=O)[O-])o1 (configuration not stated)	none
Cn1c(SCc2ccccc2)nc2ccsc2c1=O	D3 ag 35.2
COc1ccc(Cl)cc1NC(=O)CSc1nc2c(oc3ccccc32)c(=O)n1Cc1ccco1	none (no result: D3 antag)
Cc1cccc(N2CCN(C(=O)Cn3c(=O)c4cccn4c4ccc(F)cc43)CC2C)c1 (configuration not stated)	none (no result: D3 antag)
Cc1ccc(CN2CCC(C(=O)c3ccc(F)cc3)CC2)cc1	D3 antag -122
COc1ccccc1-c1nnc(NC(=O)c2ccc(S(=O)(=O)N(C)Cc3ccccc3)cc2)o1	D3 antag -78
Brc1cccc(-c2nnn3c2nc(NCc2ccc4c(c2)OCO4)c2ccccc23)c1	none (no result: D3 antag)
